The values that follow come from PubChem BioAssay (NCI).

The panel holds about 83,000 compounds, 20% with a hit somewhere; the sample as a whole holds those more often.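 Each cell line was grown in a 96-well plate and treated with one concentration of compound for 48 hours. Values below 10 were considered active.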 Values without a mark were called inactive. Calls of active or inactive are those of the source.

The test system of the first experiment is IGROV1 ovarian. Briefly: NCI-60 one-dose screen, 48 h (100 = growth as untreated, 0 = no growth, -100 = all killed). Particulars: 1 µM. As to the method:
Growth inhibition of the IGROV1 human tumor cell line is measured as a screen for anti-cancer activity. Cells are grown in 96 well plates and exposed to the test compound for 48 hours. Compounds are tested at a single concentration, which is 10^-5 M for most compounds. The reported endpoint is percent growth (GI% or GIPRCNT), where numbers from 0 - 100% represent growth inhibition, and numbers from -100% - 0 represent cell death. For example, a value of 40 represents 60% growth inhibition. A value of 0 means no net growth occurred over the course of the experiment. A value of -40 indicates 40% of cells at the beginning of the experiment died by the end of the experiment. A value of -100 means all cells are dead at the end of the experiment.
NCI-60 Human Tumor Cell Lines Screen was performed using the standard one-dose NCI protocol, which is described in more detail at https://dtp.cancer.gov/discovery_development/nci-60/default.htm.
Compounds with GIPRCNT values below 10 were considered active. Activity score was based on GIPRCNT using the following formula: […]
Score is 0 for GIPRCNT values of 100 or above, 50 for GIPRCNT values of 0, and 100 for GIPRCNT values of -100.
`CC/C(=C(/c1ccc(O)cc1)c1ccc(OCCN(C)C(=O)COCCOCCNC(=O)c2ccc3c(c2)CN([C@@H]2CCC(=O)NC2=O)C3=O)cc1)c1ccccc1`: the growth was 63.1%. Consider `CC/C(=C(\c1ccc(O)cc1)c1ccc(OCCN(C)C(=O)COCCNC(=O)Cc2ccc3c(c2)CN([C@@H]2CCC(=O)NC2=O)C3=O)cc1)c1ccccc1`, for which the growth was 38.5%.

The experiment is the same for the next values; noted with them: 10 µM.
As to `CC/C(=C(/c1ccc(O)cc1)c1ccc(OCCN(C)C(=O)COCCOCCNC(=O)c2ccc3c(c2)CN([C@@H]2CCC(=O)NC2=O)C3=O)cc1)c1ccccc1`, the growth was 37.6%. Take `CC/C(=C(\c1ccc(O)cc1)c1ccc(OCCN(C)C(=O)COCCNC(=O)Cc2ccc3c(c2)CN([C@@H]2CCC(=O)NC2=O)C3=O)cc1)c1ccccc1`: the growth is 9.45% (active).

The experiment is the same for the next values; noted with them: 10 µM unless noted.
Take `FC(F)(F)CN1CCN(CCn2c(C(F)(F)F)cc3c(Cl)ncnc32)CC1`: the growth is -80.5% (active). For `COc1ccc2nc(NC(=O)c3ccc(N(C)C)cc3)sc2c1`, the growth is 99.5%. As for `O=C(Nc1ccc(-c2ccc3c(c2)NC(=O)/C3=C\c2ccc[nH]2)cc1)Nc1ccc(Cl)c(C(F)(F)F)c1`, the growth was 61.7%. On to `COc1ccc2c(c1)N=c1c-2cc2c(O)[nH]c(=S)n2c1=O`, for which the growth was 50%. Take `O=C(CSc1nc2sc3c(c2c(=O)n1-c1ccc(Cl)cc1)CCCC3)NNC(=O)c1ccc(Br)cc1`: the growth is 60.3%.

As to `NS(=O)(=O)c1ccc(Nc2nc(SCC(=O)c3ccc(F)cc3)nc3ccccc23)cc1`, the growth was 46.4%. Still for that read-out and setting: the result for `CCC1(OC(=O)c2ccccc2SSCCOC(=O)CCCCC2SCC3NC(=O)NC32)C(=O)OCc2c1cc1n(c2=O)Cc2cc3ccccc3nc2-1` (stereo not given) reads 75.3%; that for `O=C(NNC(=S)NC(=O)c1ccccc1)c1ccc(OCc2nc3ccc(Cl)cc3[nH]2)cc1`, -46.5% (active); that for `Cc1ccc(C(=O)Nc2cccc(C(=O)NC(=S)Nc3ccc(S(N)(=O)=O)cc3)c2)cc1`, 96.2%. Still for that read-out and setting: to `COc1ccc(-c2cc(C)nc3[nH]c(=O)sc23)cc1` belongs 62.5%; to `CS(=O)(=O)c1ccc(-n2nc(C(=O)NCc3ccccc3)cc2-c2ccc(Cl)cc2)cc1`, 95.9%; to `CCOC(=O)c1ccc(NC(=S)NC(=O)c2cccc(NC(=O)c3ccc(C)cc3)c2)cc1`, 73.6%. Regarding `COc1ccc(-c2nc3ccccc3n2CC(=O)N=Nc2c(O)[nH]c3ccc(OC)cc23)cc1`, the growth is 45.7%. Consider `O=C1N/C(=N\c2nccs2)S/C1=C\c1ccc([N+](=O)[O-])cc1`, for which the growth was 23.6%. Regarding `CN(C)CCCc1ccc(Nc2cnn(C)c(=O)c2Cl)cc1`, the growth was 104%. Same read-out and setting: to `O=C(c1cc2cc(OCCCN3CCC3)ccc2[nH]1)N1C[C@@H](CCl)c2c1cc(OCc1ccccc1)c1ccccc21` belongs -53.8% (active); to `c1n[nH]cc1-c1nc2ccc3cn[nH]c3c2c2c1CCCC2`, 66.5%. For the compound `Nc1cc(-c2c[nH]c3ccc(Br)cc23)nc2cc(-c3c[nH]c4ccccc34)nn12`, the growth was -77.1% (active).

On to `COc1cccc(-c2ccc(/C=N/NC(=O)c3[nH]c4ccc(Br)cc4c3-c3ccccc3)s2)c1`, for which the growth is 8.09% (active). The same measure, in the same setting: to `COc1c2c(c(Br)c3c1C(CCc1ccccc1)N(C)CC3)OCO2` (stereo not given) belongs 19.5%; to `N#C/C(=C/c1ccc(Cl)cc1)c1nnc(NC(=O)c2ccc(-n3c(=O)[nH]c4ccccc4c3=O)cc2)s1`, 80.9%; to `Oc1ccc(Cl)c(Nc2nc(SCCN3CCOCC3)nc3c2cnn3CC(Cl)c2ccc(Br)cc2)c1` (stereo not given), 1.12% (active). Consider `CC(C)CN1C(=O)/C(=C\C(=O)c2cc3ccccc3oc2=O)c2ccccc21`, for which the growth was 87.7%.

As for `N#Cc1cc(-c2ccc3ncnc(N4CCc5cc(F)c(Cl)cc54)c3c2)cnc1N`, the growth was -16.2% (active). Same read-out and setting: to `COc1ccc2[nH]cc(-c3cc4nc(-c5cn(C)c6ncc(Br)cc56)cc(N)n4n3)c2c1` belongs -77.3% (active).

`Cc1oc(-c2ccccc2)nc1CN[C@@H]1C[C@@H]2C[C@H]([C@H]1C)C2(C)C`: the growth was 37.6%. On the same count and under the same terms, the result for `CC(C)(C)C(=O)c1c2c(c3ccc4c5ccccc5ccc4n13)C(=O)c1ccccc1C2=O` reads 95.7%; that for `Cc1nc2sccn2c1-c1nnc(SCC(C)C)o1`, 89.4%. As to `CCOC(=O)/C(F)=C/C1CC1C1CCN(C(=O)OC(C)(C)C)CC1` (stereo not given), the growth was 106%. Still for that read-out and setting: to `COc1ccc(C(=O)c2c(N)c(C#N)cn2-c2ccc([N+](=O)[O-])cc2)cc1` belongs 109%; to `N#CC1=C(c2cccs2)Nc2c(c(-c3ccccc3)nn2-c2ccccc2)C12C(=O)Nc1ccc(Cl)cc12` (stereo not given), 24%. In the case of `O=S(=O)(c1nc(-c2ccc(Br)cc2)oc1-c1ccc(Cl)cc1)N1CCCC(O)C1` (stereo not given), the growth was 87.8%.

`N#Cc1cc(-c2ccnc(Nc3ccc(N4CCN(C5COC5)CC4)cc3)n2)ccc1N1CCCC1`: the growth was 55.3%. Still for that read-out and setting: the result for `COc1ccc(/C=C/C(=O)c2ccc(S(=O)(=O)NCCNc3nc(N(C)C)nc(N4CCOCC4)n3)cc2)cc1` reads 98.5%.

As to `COc1ccc2[nH]c(O)c(N=Nc3nc(-c4ccc(Cl)cc4)cs3)c2c1`, the growth is -3.99% (active).

`COc1ccc(NC(=O)Nc2nc3ccc([N+](=O)[O-])cc3s2)cc1`: the growth is 26.4%.
